Source: PubChem
GLP1R ag = activates the human GLP-1 receptor; Potency, µM (highest dose often 45.6 µM), without a hit: at the highest dose activation, actives largely listed as activators; actives 0.007% (n = 380,000); P43220; HEK293 GLP-1R CRE-luciferase, luminescence, 4-6 h; cells express a hypersensitive GLP-1R form; note: % of control where 0% means no effect
Target sequence (P43220 whole entry, looked up): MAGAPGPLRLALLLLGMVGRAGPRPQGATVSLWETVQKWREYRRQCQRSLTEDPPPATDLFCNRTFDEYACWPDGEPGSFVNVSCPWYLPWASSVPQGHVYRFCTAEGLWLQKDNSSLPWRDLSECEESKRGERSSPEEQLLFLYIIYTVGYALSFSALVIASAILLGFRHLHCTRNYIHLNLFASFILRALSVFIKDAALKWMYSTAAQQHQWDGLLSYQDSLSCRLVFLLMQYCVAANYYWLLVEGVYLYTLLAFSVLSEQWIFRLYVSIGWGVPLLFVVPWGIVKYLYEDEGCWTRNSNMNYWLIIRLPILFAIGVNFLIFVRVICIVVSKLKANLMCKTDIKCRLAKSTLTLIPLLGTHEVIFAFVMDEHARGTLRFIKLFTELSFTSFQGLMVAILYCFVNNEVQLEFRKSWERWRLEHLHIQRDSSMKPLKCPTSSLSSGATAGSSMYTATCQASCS
GLP-1R inv ag = inverse agonists of human GLP-1 receptor | P43220 | AID 624417 | actives 1.6% (n = 410,000) | Potency, µM (titrated, usually from 38.3 µM), inactives show at the highest dose activity change, negative = inhibition, most hits filed as inhibitors | HEK293 GLP-1R CRE-luciferase, luminescence, 24 h; GLP-1R form is constitutively active; note: % is set by controls: 0 for no effect and ±100 for the full control effect; nearly all actives have a fitted effect of over 55% in size
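Using stably transfected HEK293 (constitutively active GLP-1R, cAMP-luciferase reporter), compounds were incubated 24 hr and luciferase measured by luminescence.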
HEK293 tox = cytotoxicity in counter-screen for GLP-1R inverse agonists; HEK293 cAMP-luciferase reporter cells, luminescence, 24 h; AID 624418; Potency, µM (doses to about 38.3 µM), for the others: at the highest dose activity change, negative = inhibition, actives largely listed as inhibitors; actives 0.13% (n = 410,000);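 note: loss of luciferase light is scored as toxicity; % is set by controls: 0 for no effect and ±100 for the full control effect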
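Compound-treated cells are incubated 24 hr at 37 deg C under 5% CO2 after a 12 hour attachment period, then luciferase detection reagent is added and luminescence is measured following 12 min at room temperature; lowered signal indicates toxicity.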
PTHR1 agonist = agonists of human PTHR1 parathyroid hormone receptor | Q03431 | HEK293 GP2 PTHR1 cells, GloSensor cAMP luminescence, 1 h | Potency, µM (top dose mostly 115 µM), for the others: at the highest dose activation, actives largely listed as activators | actives 0.075% (n = 410,000) | AID 743266; note: nearly all actives have a fitted effect of over 55% in size
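HEK-293-derived GP2 cells expressing PTHR1 and a GloSensor cAMP reporter, 3,000/well, plated overnight, given luciferin plus IBMX (each 0.5 mM as added) for 1 h at 37 °C, then compound for 1 h at 37 °C. Luminescence was read after 15 min at room temperature.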
Starred values were filed as active, the others as inactive; [ ] = dose if it differs, or a comment. Rows were chosen to be rich in hits. Some 1.7% of all compounds tested hit in one or more screens of this group. Calls come from the whole dose curve; as a rule, active = well fitted curve in the direction sought with a large enough effect; inconclusive = small, poorly fitted or top-dose-only effect, or another doubt; inactive = no such curve, though single readings can be large; an effect the other way counts as inactive or inconclusive. Potency is the fitted concentration of half-maximal effect.

How did C/C(=N/Nc1ccc([N+](=O)[O-])cc1)c1c[nH]c2ccccc12 do in these assays?
GLP1R ag: 5.8%; GLP-1R inv ag: 2.51µM*; HEK293 tox: -11.7%; PTHR1 agonist: -29.4%

Results for COc1ccccc1N(Cc1ccccc1)S(=O)(=O)c1cccc(C(=O)Nc2ncccc2C)c1 ?
GLP1R ag: 6.6%; GLP-1R inv ag: inconclusive; HEK293 tox: -2.6%; PTHR1 agonist: -7.1%

Results for CC(C)(C)OC(=O)NCCCC[C@H](NC(=O)c1nc[nH]c1C(=O)N[C@@H](CCCCNC(=O)OC(C)(C)C)C(=O)OC(C)(C)C)C(=O)OC(C)(C)C ?
GLP1R ag: -4.5%; GLP-1R inv ag: inconclusive; HEK293 tox: -2.9%; PTHR1 agonist: inactive

How did CCN(CC)c1ccc(C(=C2C=CC(=[N+](CC)CC)C=C2)c2ccccc2)cc1 do in these assays?
GLP1R ag: -5.4%; GLP-1R inv ag: inconclusive; HEK293 tox: 5.01µM*; PTHR1 agonist: -38.4%

How did CCOc1ccc(-c2[nH]ncc2Oc2ccccc2OC)c(O)c1 do in these assays?
GLP1R ag: 9.9%; GLP-1R inv ag: 8.91µM*; HEK293 tox: inconclusive; PTHR1 agonist: -63.3%[57.5 µM]

What do the screens show for `COc1ccc(-c2cc(-n3c(C(F)(F)F)nc4ccccc43)n(CCC#N)n2)cc1`?
GLP1R ag: 0.3%; GLP-1R inv ag: 10µM*; HEK293 tox: -3.9%; PTHR1 agonist: inactive

How did CCCn1c(C(C)Nc2nc(-c3ccc(C)cc3)cs2)nc2ccccc21 (stereo not given) do in these assays?
GLP1R ag: 6.0%; GLP-1R inv ag: 11.2µM*; HEK293 tox: inconclusive; PTHR1 agonist: 16.4%

Results for CC(=O)c1ccc(N2C(=O)N(Cc3cccc(C(F)(F)F)c3)c3ccccc3S2(=O)=O)cc1 ?
GLP1R ag: -10.8%; GLP-1R inv ag: 10µM*; HEK293 tox: -10.3%; PTHR1 agonist: inactive

What do the screens show for `CC1CCCC(C)N1C(=O)Cn1cc(/C=C2/C(=O)Nc3ccccc32)c2ccccc21` (stereo not given)?
GLP1R ag: 0.2%; GLP-1R inv ag: 5.62µM*; HEK293 tox: inconclusive; PTHR1 agonist: -14.4%[57.5 µM]

How did O=C(NNC1=C(C(=O)C(F)(F)F)CCC1)c1ccc(Cl)cc1 do in these assays?
GLP1R ag: 0.9%; GLP-1R inv ag: 0.0%; HEK293 tox: -24.8%; PTHR1 agonist: -24.5%[57.5 µM]

How did CCCN1CCN(CCCNC(=S)Nc2ccc3nc(N4CCN(CC)CC4)cc(C)c3c2)CC1 do in these assays?
GLP1R ag: 3.9%; GLP-1R inv ag: inconclusive; HEK293 tox: inconclusive; PTHR1 agonist: inconclusive

Results for CCNc1ccc(Br)cc(C(=O)/C=C/c2ccc(Cl)cc2)c1=O ?
GLP1R ag: 0.1%; GLP-1R inv ag: 2.82µM*; HEK293 tox: -13.3%; PTHR1 agonist: -30.3%

How did CCN1CCN(C(c2ccc(OC)cc2)c2c(O)cc(C)n(Cc3ccco3)c2=O)CC1 (stereo not given) do in these assays?
GLP-1R inv ag: -25.2%; HEK293 tox: -0.7%; PTHR1 agonist: inactive

Results for CCN(CC)S(=O)(=O)c1ccc2oc(SCC(=O)NC3CC3)nc2c1 ?
GLP1R ag: -6.7%; GLP-1R inv ag: 0.6%; HEK293 tox: 18.3%; PTHR1 agonist: -12.7%

What do the screens show for `CCOc1ccc(C(=O)Nc2cc(C)ccn2)cc1`?
GLP1R ag: -3.3%; GLP-1R inv ag: 3.98µM*; HEK293 tox: 4.0%; PTHR1 agonist: -41.4%

What do the screens show for `COc1ccc(CNCCc2ccc(Cl)cc2)cc1OCc1ccccc1`?
GLP1R ag: 3.1%; GLP-1R inv ag: inconclusive; HEK293 tox: inconclusive; PTHR1 agonist: -29.5%

What do the screens show for `C[C@H](NC(=O)c1nc[nH]c1C(=O)N[C@@H](CCCCNC(=O)OC(C)(C)C)C(=O)OC(C)(C)C)C(=O)OC(C)(C)C`?
GLP1R ag: -4.8%; GLP-1R inv ag: 10µM*; HEK293 tox: -10.8%; PTHR1 agonist: inactive

What do the screens show for `Cc1c(C(=O)N(Cc2cccc(Br)c2)C2CCS(=O)(=O)C2)oc2ccc(F)cc12` (stereo not given)?
GLP1R ag: -2.7%; GLP-1R inv ag: 22.4µM*; HEK293 tox: -12.3%; PTHR1 agonist: -1.7%

What do the screens show for `Cc1ccc(O)c2ncccc12`?
GLP1R ag: 5.4%

How did CCOC(=O)COc1ccc2c(C)c(CCN(CC)CC)c(=O)oc2c1 do in these assays?
GLP1R ag: -4.4%

What do the screens show for `COc1ccc(C(=O)NC(c2ccccc2Cl)c2cc(Cl)c3cccnc3c2O)cc1` (stereo not given)?
GLP-1R inv ag: 1.78µM*; HEK293 tox: -8.2%; PTHR1 agonist: inactive

How did O=C(N/N=C\c1c(O)ccc2ccccc12)c1ccc(O)cc1 do in these assays?
GLP1R ag: -4.3%; GLP-1R inv ag: inconclusive; HEK293 tox: inconclusive; PTHR1 agonist: 2.4%

How did Cc1ccccc1OCCSc1nc2ccc(NC(=O)c3ccccc3)cc2s1 do in these assays?
GLP-1R inv ag: 2.82µM*; HEK293 tox: -7.1%; PTHR1 agonist: inactive

What do the screens show for `CCn1c(SCc2ccc(F)cc2Cl)nc(=O)c2c(C(=O)OC)cc(C3CC3)nc21`?
GLP-1R inv ag: inconclusive; HEK293 tox: -19.8%; PTHR1 agonist: -65.7%

How did COc1ccc(C=C2C(=O)OC(C)(C)OC2=O)cc1OC do in these assays?
GLP1R ag: -13.9%; GLP-1R inv ag: 22.2%; HEK293 tox: 7.0%; PTHR1 agonist: 0.5%

Results for CCOC(=O)c1ccc(N2CCN(c3cc(C)ccc3C)CC2)c(NC(=O)Nc2ccccc2)c1 ?
GLP-1R inv ag: inconclusive; HEK293 tox: 5.6%; PTHR1 agonist: inactive

How did O=C(Cc1coc2ccc3ccccc3c12)NCc1ccccc1 do in these assays?
GLP1R ag: 7.8%; GLP-1R inv ag: inconclusive; HEK293 tox: 4.3%; PTHR1 agonist: -25.1%

What do the screens show for `O=C(/C=C/c1cn(-c2ccccc2)nc1-c1cccnc1)N1CCCCC1`?
GLP1R ag: 21.4%; GLP-1R inv ag: 14.0%; HEK293 tox: -14.6%; PTHR1 agonist: -0.7%

What do the screens show for `CC1CCc2c(sc3nc(C4CC4)nc(N4CCN(C(=O)c5ccco5)CC4)c23)C1` (stereo not given)?
GLP1R ag: -4.4%; GLP-1R inv ag: 5.62µM*; HEK293 tox: inconclusive; PTHR1 agonist: -34.3%

How did O=C(CSc1nnc(Cc2cccs2)n1-c1ccccc1)NC1CCCCC1 do in these assays?
GLP1R ag: -2.8%; GLP-1R inv ag: 1.41µM*; HEK293 tox: -15.5%; PTHR1 agonist: -8.9%[57.5 µM]

How did CC1=CC(C)(C)N2C(=O)C3(N=C(N)NC(Nc4ccccc4)=N3)c3cc(C)cc1c32 (stereo not given) do in these assays?
GLP1R ag: -0.2%; GLP-1R inv ag: 3.55µM*; HEK293 tox: inconclusive; PTHR1 agonist: inactive

Results for CC(C)(C)c1ccc(C(=O)CCCN2CCC(OC(c3ccccc3)c3ccccc3)CC2)cc1 ?
GLP1R ag: 7.7%
